In PubChem BioAssay (NCATS):
Where “and” joins values, the source holds several entries; their conditions need not be identical. Equal values may be shown once. Inconclusive results are not listed. Calls of active or inactive are those of the source. Unless noted, calls come from the whole dose curve; as a rule, active = well fitted curve in the direction sought with a large enough effect; inconclusive = small, poorly fitted or top-dose-only effect, or another doubt; inactive = no such curve, though single readings can be large; an effect the other way counts as inactive or inconclusive.

Tests used:
[1] = AP1 Signaling Pathway (AID 357; active = well fitted curve in either direction with a large enough effect, not every such curve was filed as active;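 note: ME-180 reporter cells stimulated with EGF at its EC50 level; % is set by controls: 0 for no effect and ±100 for the full control effect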); conditions: ME-180 AP-1-bla reporter, EGF-induced, beta-lactamase ratio, 5 h; at 7.69 µM (top of the series) unless noted
Outline: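 A ratiometric CCF4 readout (405 nm excitation; 460 and 530 nm emission) quantified AP-1-driven beta-lactamase in ME-180 cells after 5 h with compound and EC50 EGF; AC50 values were derived for activators and inhibitors.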

[2] = molecular target: Cytochrome P450 1A2 (Homo sapiens) (UniProt P05177); experiment: p450-cyp1a2 (AID 410; calls by dose curve; note: potency is the fitted concentration of half-maximal effect;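 for activity change, negative = inhibition: -100% = full effect of reference inhibitor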)
Outline: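 O-Demethylation of luciferin 6' methyl ether by human CYP1A2 is monitored as luciferase luminescence. Substrate sits at Km (100uM); enzyme is 20nM. Values are scaled to 57 uM furafylline as maximal inhibition.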

[3] = NFAT Signaling Pathway (AID 444; active = well fitted curve in either direction with a large enough effect, not every such curve was filed as active;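 note: carbachol stimulus at about its EC50 of 1 µM final; % is set by controls: 0 for no effect and ±100 for the full control effect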); conditions: Jurkat NFAT-bla M1, carbachol, beta-lactamase ratio, 5 h; at 7.69 µM (top of the series) unless noted
Outline: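 Jurkat cells carrying an NFAT-driven β-lactamase reporter and co-transfected muscarinic M1 receptor were treated with compound plus carbachol (1 uM final, an EC50 level) for 5 h at 37 °C. CCF4 loading followed for 1 h at RT; 460/530 nm ratio gave %activity.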

[4] = Stat Signaling Pathway (AID 446; active = well fitted curve in either direction with a large enough effect, not every such curve was filed as active;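 note: ME-180 cervical cancer cells given 40 pM IL-6 alongside compound; SIE-controlled beta-lactamase reporter measured as 460/530 nm FRET emission ratio; % is set by controls: 0 for no effect and ±100 for the full control effect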); conditions: ME-180 (cervical carcinoma) SIE beta-lactamase reporter, IL-6 stimulated, 5 h; at 7.69 µM (top of the series) unless noted
Outline: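 FRET read-out (405 nm excitation, 460/530 nm emission) of a beta-lactamase reporter under a STAT-inducible element in ME-180 cervical carcinoma cells. Cells with compound receive 40 pM IL-6 for 5 h. Values are normalised to AC90 stimulation and AC90 JAK-inhibitor controls.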

[5] = molecular target: Glucocorticoid receptor (Homo sapiens) (UniProt P04150); experiment: GR-GFP Redistribution (AID 450;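 active = compounds whose dose series gives a full or clear partial fitted curve of increased nuclear translocation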; note: potency is the fitted concentration of half-maximal effect); conditions: U2OS GR-GFP nuclear translocation, laser cytometry, 2 h
Sequence of Glucocorticoid receptor (Homo sapiens) (P04150 whole entry, looked up, the tested form may be a part): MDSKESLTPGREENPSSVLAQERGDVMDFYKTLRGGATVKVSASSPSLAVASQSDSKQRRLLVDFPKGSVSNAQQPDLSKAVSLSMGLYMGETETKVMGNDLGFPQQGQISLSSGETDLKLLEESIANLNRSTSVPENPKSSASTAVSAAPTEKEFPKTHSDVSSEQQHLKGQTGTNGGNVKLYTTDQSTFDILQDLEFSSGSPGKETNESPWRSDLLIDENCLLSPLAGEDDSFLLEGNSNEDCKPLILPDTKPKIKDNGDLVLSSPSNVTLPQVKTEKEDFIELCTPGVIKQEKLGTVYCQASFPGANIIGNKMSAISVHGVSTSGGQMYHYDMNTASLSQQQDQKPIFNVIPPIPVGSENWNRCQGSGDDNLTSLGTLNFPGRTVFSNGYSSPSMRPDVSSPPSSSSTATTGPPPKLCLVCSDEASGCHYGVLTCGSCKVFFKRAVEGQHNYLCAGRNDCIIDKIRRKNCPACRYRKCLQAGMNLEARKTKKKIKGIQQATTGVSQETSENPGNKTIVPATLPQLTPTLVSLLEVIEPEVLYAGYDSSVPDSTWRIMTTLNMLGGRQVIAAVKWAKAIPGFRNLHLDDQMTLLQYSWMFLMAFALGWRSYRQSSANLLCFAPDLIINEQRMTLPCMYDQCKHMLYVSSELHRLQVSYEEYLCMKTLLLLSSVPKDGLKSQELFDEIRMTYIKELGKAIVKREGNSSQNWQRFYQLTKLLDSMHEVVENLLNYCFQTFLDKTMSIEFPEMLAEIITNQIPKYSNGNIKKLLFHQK

[6] = molecular target: Glucocorticoid receptor (Homo sapiens) (UniProt P04150); experiment: GR-EFC Redistribution (AID 451; calls by dose curve; note: potency is the fitted concentration of half-maximal effect); conditions: CHO-K1 GR-EFC translocation, beta-gal luminescence, 2 h
Outline: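 CHO-K1 cells stably expressing nuclear-localized β-gal enzyme acceptor and GR fused C-terminally to the enzyme donor fragment; ligand-driven nuclear translocation restores β-gal by complementation. Compounds titrated up to 46 uM final, 2 h at 37 °C; luminescence read.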

[7] = molecular target: Mitogen-activated protein kinase 10 (Mus musculus) (UniProt Q61831); experiment: JNK3 AlphaScreen Assay (AID 530; active = well fitted curve in either direction with a large enough effect, not every such curve was filed as active;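 note: kinase came from lysate of stimulated human HepG2 cells; signal reports phosphorylation of biotinylated GST-cJun 1-79 at Ser73 with 10 µM ATP; % is set by controls: 0 for no effect and ±100 for the full control effect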)
Outline: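 Phosphorylation of biotinylated GST-cJun(1-79) at Ser73 is measured by AlphaScreen proximity luminescence. Enzyme is JNK3 in HepG2 lysates activated with interleukin-1beta and tumor necrosis factor alpha; ATP is 10 uM final.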

[8] = molecular target: 3',5'-cyclic-AMP phosphodiesterase 4B (Homo sapiens) (UniProt Q07343); experiment: qHTS Assay for Inhibitors of PDE-IV (AID 607; active = well fitted activation curve with a large enough effect in the main read-out, with a control signal flat, not every such curve was filed as active; note: % of control where 0% means no effect)
Sequence of 3',5'-cyclic-AMP phosphodiesterase 4B (Homo sapiens) (Q07343 whole entry, looked up): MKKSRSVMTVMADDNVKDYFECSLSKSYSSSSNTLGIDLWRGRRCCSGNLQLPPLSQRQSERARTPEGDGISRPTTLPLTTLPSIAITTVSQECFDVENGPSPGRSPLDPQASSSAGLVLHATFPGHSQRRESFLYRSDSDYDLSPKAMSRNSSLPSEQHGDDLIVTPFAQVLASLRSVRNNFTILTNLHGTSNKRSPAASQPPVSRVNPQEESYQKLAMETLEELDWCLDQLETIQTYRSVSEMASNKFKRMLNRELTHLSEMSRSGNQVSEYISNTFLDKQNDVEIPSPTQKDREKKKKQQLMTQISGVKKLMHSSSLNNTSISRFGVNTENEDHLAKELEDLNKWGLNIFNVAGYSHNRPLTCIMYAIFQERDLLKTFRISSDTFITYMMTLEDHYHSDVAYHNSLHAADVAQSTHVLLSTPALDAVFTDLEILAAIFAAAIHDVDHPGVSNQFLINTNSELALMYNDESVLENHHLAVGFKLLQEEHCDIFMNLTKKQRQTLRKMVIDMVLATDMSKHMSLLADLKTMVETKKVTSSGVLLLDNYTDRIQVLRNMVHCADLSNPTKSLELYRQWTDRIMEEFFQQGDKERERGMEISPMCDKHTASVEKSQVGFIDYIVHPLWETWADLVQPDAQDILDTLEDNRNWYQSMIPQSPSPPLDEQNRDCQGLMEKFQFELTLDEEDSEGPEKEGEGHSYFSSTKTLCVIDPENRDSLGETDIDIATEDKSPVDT
Outline: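 Cell-based read-out of cAMP via a modified cyclic nucleotide-gated channel and membrane potential dye (535/590 nm) in HEK293 cells expressing PDE4 endogenously. Compounds tested up to 22.9 uM final; 100 uM RO 20-1724 reference.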

[9] = molecular target: Guanine nucleotide-binding protein G(i) subunit alpha-1 (Homo sapiens) (UniProt P63096); experiment: qHTS Assay for Inhibitors of RGS12 GoLoco Motif Activity (Green Fluorophore) (AID 879);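 note: 0% = labeled peptide with Gαi1 and full inhibition = labeled peptide alone without protein; negative values mean loss of peptide binding seen as reduced polarization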
Sequence of Guanine nucleotide-binding protein G(i) subunit alpha-1 (Homo sapiens) (P63096 whole entry, looked up): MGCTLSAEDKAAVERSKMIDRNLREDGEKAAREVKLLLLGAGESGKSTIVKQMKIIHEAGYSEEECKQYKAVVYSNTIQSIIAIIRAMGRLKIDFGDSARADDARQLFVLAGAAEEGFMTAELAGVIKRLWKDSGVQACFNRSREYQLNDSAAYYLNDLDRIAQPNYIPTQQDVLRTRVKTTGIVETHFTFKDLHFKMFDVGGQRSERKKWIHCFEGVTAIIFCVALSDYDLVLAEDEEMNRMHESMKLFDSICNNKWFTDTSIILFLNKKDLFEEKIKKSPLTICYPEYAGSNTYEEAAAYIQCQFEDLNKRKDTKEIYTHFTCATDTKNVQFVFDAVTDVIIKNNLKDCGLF
Outline: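 A drop in FITC polarization marked displacement of the FITC-tagged RGS12 GoLoco peptide (10 nM) from Gαi1 (50 nM). Compounds were incubated 10 min at room temperature in Tris pH 7.5 buffer containing 150 mM NaCl, 0.1 mM GDP and 0.05% NP40; unlabeled peptide titration served as control.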

[10] = qHTS Assay for Identification of Small Molecule Agonists for Thrombopoietin (TPO) Signaling Pathway (AID 917); note: % is set by controls: 0 for no effect and ±100 for the full control effect
Outline: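 Luciferase reporter (Glycoprotein IIb promoter) in IL-3-deprived Ba/F3 cells carrying human TPO receptor; compounds co-added with 26 pM TPO, incubated 24 h, 37 C. Steadylite luminescence measured after 10 min.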

[11] = molecular target: Muscarinic acetylcholine receptor M1 (Rattus norvegicus) (UniProt P08482); experiment: qHTS Assay for Antagonists of Acetylcholine Muscarinic M1 Receptor: Kinetic Measurement of Intracellular Calcium Response (AID 943);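 note: Fluo-4 calcium signal as peak divided by basal fluorescence over 4 min; nearly all actives have a fitted effect of over 75% in size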
Sequence of Muscarinic acetylcholine receptor M1 (Rattus norvegicus) (P08482 whole entry, looked up): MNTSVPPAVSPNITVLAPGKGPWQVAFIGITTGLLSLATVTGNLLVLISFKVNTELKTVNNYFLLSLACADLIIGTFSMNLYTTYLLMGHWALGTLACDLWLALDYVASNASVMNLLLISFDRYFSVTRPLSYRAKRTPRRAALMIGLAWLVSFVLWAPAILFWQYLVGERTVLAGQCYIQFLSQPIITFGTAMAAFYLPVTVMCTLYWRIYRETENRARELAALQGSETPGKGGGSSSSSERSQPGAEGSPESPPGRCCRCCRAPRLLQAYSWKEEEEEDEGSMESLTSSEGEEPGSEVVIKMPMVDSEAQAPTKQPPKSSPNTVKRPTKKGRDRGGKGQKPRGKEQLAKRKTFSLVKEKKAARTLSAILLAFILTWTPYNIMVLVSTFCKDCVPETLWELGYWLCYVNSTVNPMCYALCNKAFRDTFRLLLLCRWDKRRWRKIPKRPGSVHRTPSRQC
Outline: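 Antagonism is measured as inhibition of the carbachol-evoked calcium rise in CHO cells transfected with rat M1. Cells are dye-loaded, exposed to compound for 10 min, then stimulated with 100 nM carbachol (EC80).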

[12] = molecular target: Pyruvate kinase (Leishmania mexicana) (UniProt Q27686); experiment: qHTS Validation Assay for Inhibitors of Leishmania Mexicana Pyruvate Kinase (AID 945);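 note: 0% = DMSO only neutral control wells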
Sequence of Pyruvate kinase (Leishmania mexicana) (Q27686 2-499 E452W): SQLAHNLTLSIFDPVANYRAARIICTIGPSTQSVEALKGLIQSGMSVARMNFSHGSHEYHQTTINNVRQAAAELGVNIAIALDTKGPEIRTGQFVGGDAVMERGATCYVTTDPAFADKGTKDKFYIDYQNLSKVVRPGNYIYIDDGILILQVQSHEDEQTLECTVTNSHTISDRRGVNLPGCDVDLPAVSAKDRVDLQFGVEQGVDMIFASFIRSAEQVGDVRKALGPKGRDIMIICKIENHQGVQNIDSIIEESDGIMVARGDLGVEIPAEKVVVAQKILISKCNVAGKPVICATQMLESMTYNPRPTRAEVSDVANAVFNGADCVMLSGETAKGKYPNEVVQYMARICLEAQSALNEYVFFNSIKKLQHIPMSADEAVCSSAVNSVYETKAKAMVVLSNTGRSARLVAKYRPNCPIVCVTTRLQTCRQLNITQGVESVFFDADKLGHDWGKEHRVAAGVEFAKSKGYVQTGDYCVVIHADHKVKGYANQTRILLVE
Outline: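 Eight-point qHTS titrations in triplicate, data normalized to DMSO neutral control. Reaction: 0.2 nM LmPYK E451W mutant, 0.5 mM PEP, 0.1 mM ADP, 7 mM MgCl2, pH 7.2, one hour at room temperature; luminescent ATP detection.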

[13] = molecular target: Pyruvate kinase PKM (Homo sapiens) (UniProt P14618); experiment: qHTS Assay for Activators of Human Muscle Pyruvate Kinase (AID 954; active = well fitted curve in the direction sought with a large enough effect, not every such curve was filed as active;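 note: 0% = uninhibited enzyme and -100% = no enzyme or full thiadiazolimine inhibition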)
Sequence of Pyruvate kinase PKM (Homo sapiens) (P14618 whole entry, looked up): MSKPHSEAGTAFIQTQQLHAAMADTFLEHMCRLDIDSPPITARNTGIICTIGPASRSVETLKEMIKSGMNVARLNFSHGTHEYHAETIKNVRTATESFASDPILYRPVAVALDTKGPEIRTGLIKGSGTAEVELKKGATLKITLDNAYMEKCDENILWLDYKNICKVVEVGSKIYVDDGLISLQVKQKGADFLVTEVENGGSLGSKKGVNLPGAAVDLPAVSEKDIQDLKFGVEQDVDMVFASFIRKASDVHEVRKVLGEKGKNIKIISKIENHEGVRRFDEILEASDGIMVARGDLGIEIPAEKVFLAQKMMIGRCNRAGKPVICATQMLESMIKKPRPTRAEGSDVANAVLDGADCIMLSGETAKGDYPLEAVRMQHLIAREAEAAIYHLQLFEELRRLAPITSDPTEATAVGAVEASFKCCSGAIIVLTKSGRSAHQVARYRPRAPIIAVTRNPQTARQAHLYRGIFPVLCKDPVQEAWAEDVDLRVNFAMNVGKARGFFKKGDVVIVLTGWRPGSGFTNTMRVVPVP
Outline: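 ATP production by PKM2 detected via luciferase luminescence after 1 h room-temperature reaction (0.1 nM enzyme, PEP at Km 0.5 mM, ADP 0.1 mM, pH 7.2 imidazole buffer). Inhibition scaled to no-enzyme control; activation referenced to 0.3 nM enzyme wells.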

[14] = molecular target: Alpha-galactosidase (Coffea arabica) (UniProt Q42656); experiment: Counterscreen for Glucocerebrosidase Inhibitors: qHTS Assay for Coffee Bean alpha-Galactosidase at pH 4.5 (AID 957);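 note: plate controls were enzyme alone for no effect and no enzyme for full effect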
Sequence of Alpha-galactosidase (Coffea arabica) (Q42656 whole entry, looked up): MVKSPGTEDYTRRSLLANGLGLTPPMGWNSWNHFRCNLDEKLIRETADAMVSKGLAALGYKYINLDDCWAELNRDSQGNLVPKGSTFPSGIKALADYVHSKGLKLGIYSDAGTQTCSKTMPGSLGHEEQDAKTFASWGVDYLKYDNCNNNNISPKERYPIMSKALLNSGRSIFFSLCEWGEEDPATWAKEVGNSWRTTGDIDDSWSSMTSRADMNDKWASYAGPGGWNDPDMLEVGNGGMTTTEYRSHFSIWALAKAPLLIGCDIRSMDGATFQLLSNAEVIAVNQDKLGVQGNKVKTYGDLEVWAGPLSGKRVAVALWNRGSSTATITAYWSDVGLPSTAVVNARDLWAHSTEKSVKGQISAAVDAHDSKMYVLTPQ
Outline: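 Enzyme is added first (2 nM final), then compounds titrated from 0.7 nM to 77 uM, then 80 uM 4-methylumbelliferyl alpha-D-galactopyranoside; after 20 min at room temperature a pH 10 NaOH/glycine stop precedes fluorescence reading at 365/440 nm.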

[15] = molecular target: Alpha-galactosidase A (Homo sapiens) (UniProt P06280); experiment: Counterscreen for Glucocerebrosidase Inhibitors: qHTS Assay for Human alpha-Galactosidase at pH 4.5 (AID 992); note: 0% is about no effect
Sequence of Alpha-galactosidase A (Homo sapiens) (P06280 whole entry, looked up): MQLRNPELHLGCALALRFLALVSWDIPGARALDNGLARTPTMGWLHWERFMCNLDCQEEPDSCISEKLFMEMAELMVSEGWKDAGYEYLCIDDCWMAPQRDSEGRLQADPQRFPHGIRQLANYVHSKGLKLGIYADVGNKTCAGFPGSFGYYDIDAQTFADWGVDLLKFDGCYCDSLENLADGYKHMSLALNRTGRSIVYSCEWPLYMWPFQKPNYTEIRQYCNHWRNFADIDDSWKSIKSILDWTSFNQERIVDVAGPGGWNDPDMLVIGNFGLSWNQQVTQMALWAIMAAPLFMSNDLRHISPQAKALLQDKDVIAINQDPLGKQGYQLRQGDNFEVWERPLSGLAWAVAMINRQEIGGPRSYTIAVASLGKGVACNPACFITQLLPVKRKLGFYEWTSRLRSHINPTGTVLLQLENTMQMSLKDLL
Outline: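 Fluorogenic 1536-well qHTS at pH 4.5 (citrate, Tween-20): 2 nM enzyme, 80 uM 4-MU-alpha-galactoside, 20 min room temperature, NaOH/glycine stop. Titration 0.7 nM to 77 uM, data normalized to no-enzyme and full-activity controls, Hill-fitted AC50.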

[16] = molecular target: alpha-glucosidase (Oryza sativa, rice) (UniProt Q653V4); experiment: Counterscreen for Glucocerebrosidase Inhibitors: qHTS Assay for Rice alpha-Glucosidase at pH 5.0 (AID 997);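 note: 0% = full activity with enzyme and -100% = basal without enzyme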
Outline: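 Endpoint fluorogenic assay at pH 5.0: compounds (0.7 nM to 77 uM) titrated against 4 nM rice enzyme and 400 uM 4-MU-alpha-glucoside for 20 min at room temperature; NaOH/glycine stop, read ex 365/em 440 nm, Hill-fitted AC50.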

[17] = molecular target: Alpha-galactosidase (Coffea arabica) (UniProt Q42656); experiment: Counterscreen for Glucocerebrosidase Inhibitors: qHTS Assay for Coffee Bean alpha-Galactosidase at pH 5.9 (AID 998);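 note: plate controls were uninhibited enzyme for no effect and no-enzyme basal signal for full effect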
Outline: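 In 50 mM citric acid pH 5.9 with 0.005% Tween-20, coffee bean enzyme hydrolyses 80 uM 4-MU alpha-D-galactopyranoside over 20 min at RT. Activity is normalized to controls; AC50 comes from Hill-modelled concentration-response data.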

[18] = molecular target: Cytochrome P450 2C9 (Homo sapiens) (UniProt P11712); experiment: qHTS Assay for Inhibitors and Substrates of Cytochrome P450 2C9 (AID 883); note: potency is the fitted concentration of half-maximal effect; nearly all actives have a fitted effect of over 60% in size
Outline: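 CYP2C9 deoxyluciferin hydroxylation, 37C, 60 min with NADPH regeneration; 10nM enzyme, 100uM Luciferin-H (KM). Glo detection reagent stopped reaction; luminescence normalized to sulphaphenazole (57uM) full inhibition.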

[19] = molecular target: Cytochrome P450 2C19 (Homo sapiens) (UniProt P33261); experiment: qHTS Assay for Inhibitors and Substrates of Cytochrome P450 2C19 (AID 899); note: nearly all actives have a fitted effect of over 60% in size; note: potency is the fitted concentration of half-maximal effect
Outline: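 In 50mM KPO4, the reaction held 5nM enzyme and KM-level (10uM) Luciferin-H EGE; it ran 60 min at 37C after NADPH regeneration and a 10 min compound preincubation. Luminescence values were scaled to 57uM ketoconazole as complete inhibition.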

[20] = molecular target: Cytochrome P450 3A4 (Homo sapiens) (UniProt P08684); experiment: qHTS Assay for Activators of Cytochrome P450 3A4 (AID 885); note: nearly all actives have a fitted effect of over 65% in size
Sequence of Cytochrome P450 3A4 (Homo sapiens) (P08684 whole entry, looked up): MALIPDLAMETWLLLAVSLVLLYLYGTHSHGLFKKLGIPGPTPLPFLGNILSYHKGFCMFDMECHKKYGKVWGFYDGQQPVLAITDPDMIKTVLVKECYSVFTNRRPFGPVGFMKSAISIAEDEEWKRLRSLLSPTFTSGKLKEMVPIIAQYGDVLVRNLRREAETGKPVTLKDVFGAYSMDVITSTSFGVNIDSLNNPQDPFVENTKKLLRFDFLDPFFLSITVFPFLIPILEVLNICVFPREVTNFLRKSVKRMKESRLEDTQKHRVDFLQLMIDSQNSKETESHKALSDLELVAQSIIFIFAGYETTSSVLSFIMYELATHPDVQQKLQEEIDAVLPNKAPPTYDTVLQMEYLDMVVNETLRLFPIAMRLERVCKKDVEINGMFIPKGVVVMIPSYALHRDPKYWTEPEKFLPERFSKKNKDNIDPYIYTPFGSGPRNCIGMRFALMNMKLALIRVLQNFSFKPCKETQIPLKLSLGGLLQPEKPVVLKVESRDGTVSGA
Outline: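 Luminescent readout of luciferin formed from 25 uM Luciferin-PPXE (KM level) by 20 nM CYP3A4 in 200 mM KPO4, with 60 min NADPH-driven reaction at room temperature after 10 min compound exposure. Ketoconazole (57 uM) defined 100% inhibition.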

[21] = molecular target: Muscarinic acetylcholine receptor M1 (Rattus norvegicus) (UniProt P08482); experiment: qHTS Assay for Antagonists of Acetylcholine Muscarinic M1 Receptor: Measurement of IP-One Response (AID 944); note: nearly all actives have a fitted effect of over 75% in size
Outline: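 Antagonist mode with rat M1 receptor transfected into CHO cells. Compound is added first for 10 min, carbachol at its EC80 follows for 30 min, and lysis reagents then allow TR-FRET detection of accumulated IP1.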

[22] = qHTS Assay for Identification of Small Molecule Antagonists for NFkB Signaling Pathway (AID 895; active = well fitted inhibition curve with a large enough effect in the signal ratio, with a control signal flat, not every such curve was filed as active; the % refers to the signal ratio; note: % is set by controls: 0 for no effect and ±100 for the full control effect)
Outline: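 NFkB-bla ME-180 cervical carcinoma cells with beta-lactamase reporter under NFkB response element; compounds added, then TNF alpha at 10 pM final (EC50), 5 h at 37 C. LiveBLAzer substrate 2 h, room temperature; emission 460/530 nm at 405 nm excitation.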

N[C@H](CCl)C(=O)O
inactive: activity change, negative = inhibition [1] 0.76% [at 38 µM] | Potency [2] | activity change, negative = inhibition [3] 14.9% [at 38 µM] | activity, negative = inhibition [4] -9.55% [at 38 µM] | Potency [5] > 46 µM | Potency [6] > 46 µM | Potency [7] | outcome [8] | outcome [9] | outcome [10] | Potency [11] | outcome [12] | outcome [13] | outcome [14] | outcome [15] | outcome [16] | outcome [17]

CC(C)[C@@]1(NC(=O)[C@H]2C[C@H]3c4cccc5[nH]cc(c45)C[C@@H]3N(C)C2)O[C@]2(O)[C@H]3CCCN3C(=O)[C@H](Cc3ccccc3)N2C1=O
inactive: activity change, negative = inhibition [1] -10% [at 38 µM] | activity change, negative = inhibition [3] 1.76% [at 38 µM] | Potency [5] > 46 µM | Potency [6] > 46 µM | Potency [7] | outcome [8]
active: Potency [18] 2.51 µM | Potency [19] 6.31 µM

C[Se]C[C@@H](N)C(=O)O
inactive: activity change, negative = inhibition [1] 1.98% [at 38 µM] | Potency [2] | activity change, negative = inhibition [3] 5.06% [at 38 µM] | activity, negative = inhibition [4] -28.4% [at 38 µM] | Potency [5] > 46 µM | Potency [6] > 46 µM | Potency [7] | outcome [8] | outcome [9] | Potency [20] | Potency [19] | outcome [10] | Potency [11] | Potency [21] | outcome [12] | outcome [13] | outcome [14] | outcome [15] | outcome [16] | outcome [17]

C[C@@]12CC[C@H]3[C@@H](CC[C@@H]4C[C@H](O)CC[C@]43C)[C@H]1CC[C@H]2O
inactive: activity change, negative = inhibition [1] -12.3% [at 38 µM] | activity change, negative = inhibition [3] 6.96% [at 38 µM] | activity, negative = inhibition [4] 24.5% [at 38 µM] | Potency [5] > 46 µM | Potency [7] | outcome [8] | outcome [9] | Potency [20] | outcome [10] | Potency [21] | outcome [12] | outcome [13] | outcome [14] | outcome [15] | outcome [16] | outcome [17]
active: Potency [2] 15.8 µM

C[N+]1(C)C2CC(OC(=O)C(CO)c3ccccc3)CC1[C@@H]1O[C@H]21 (some centres undefined)
active: activity change, negative = inhibition [3] -56.8% [at 38 µM]
inactive: activity change, negative = inhibition [1] -8.85% [at 38 µM] and -6.94% [at 38 µM] | Potency [2] | activity, negative = inhibition [4] 5.12% [at 38 µM] and -2.5% [at 38 µM] | Potency [5] > 46 µM | Potency [6] > 46 µM | Potency [7] | outcome [9] | Potency [20] | Potency [22] | outcome [10] | outcome [12] | outcome [13] | outcome [14] | outcome [15] | outcome [16] | outcome [17]
